According to the supplement of paper PMC10849652:
Of roughly 8,800 targets only a part is listed; those with a hit were picked by preference. About 0.5% of all pairs of compound and target were hits.

Key:
Assay in all cases: log2 fold change, soluble protein after heating vs DMSO (PISA); higher = thermal stabilisation; K562 lysate, 10 uM; active = over 0.2 and 3.5 SD of the protein, either way, in both replicates (recomputed)
[1] = compound: NCC(=O)Nc1ccc(-n2nc(C(F)(F)F)cc2-c2ccc3c(ccc4ccccc43)c2)cc1
In short: (§1)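 Values give the log-two fold change in thermal stability against solvent controls, from duplicates. Crude K562 extract at 1 mg/mL protein, made by dounce homogenisation in PBS pH 7.4 with 1 mM MgCl2, was treated with 10 μM compound for 30 min. After 3 min heating across 48°C-58°C, aliquots were pooled, adjusted to 0.5% NP-40 at 4°C and centrifuged at 21,000xg for 90 min. The supernatant was measured by TMTpro 16plex LC-MS/MS with channel sums equalised.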

[2] = compound: O=C(CCCCCCC(=O)Nc1ccccc1)NO [vorinostat]
In short: as §1

[3] = compound: O=C(O)c1ccc2c(c1)nc(Nc1cccc(Cl)c1)c1ccncc12 [silmitasertib]
In short: as §1

[4] = compound: O=C1NC(=O)C(c2cnc3ccccn23)=C1c1cn2c3c(cc(F)cc13)CN(C(=O)N1CCCCC1)CC2
In short: as §1

[5] = compound: c1cn2cc(-c3ccc4cn[nH]c4c3)nc(Nc3ccc(N4CCOCC4)cc3)c2n1 [entospletinib]
In short: as §1

Measured: log2 fold change

ADAMTS5 (UniProt Q9UNA0)
inactive: [1] 0.137 | [2] 0.028 | [3] -0.065 | [4] 0.062 | [5] -0.125

ANXA5 (UniProt P08758)
UniProt P08758, sequence (P08758 whole entry, looked up): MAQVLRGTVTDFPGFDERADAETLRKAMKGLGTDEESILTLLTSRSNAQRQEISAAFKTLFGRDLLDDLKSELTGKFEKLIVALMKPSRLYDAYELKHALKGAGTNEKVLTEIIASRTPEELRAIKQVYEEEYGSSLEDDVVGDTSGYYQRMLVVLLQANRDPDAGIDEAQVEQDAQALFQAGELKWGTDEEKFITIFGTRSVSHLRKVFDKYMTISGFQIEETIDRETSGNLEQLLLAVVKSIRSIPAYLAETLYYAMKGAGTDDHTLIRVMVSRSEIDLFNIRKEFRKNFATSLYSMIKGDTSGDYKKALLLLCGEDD
inactive: [1] -0.008 | [2] 0.056 | [3] 0.021 | [4] -0.017 | [5] 0.006

ANXA13 isoform 2 (UniProt P27216)
UniProt P27216, sequence (P27216 whole entry, looked up): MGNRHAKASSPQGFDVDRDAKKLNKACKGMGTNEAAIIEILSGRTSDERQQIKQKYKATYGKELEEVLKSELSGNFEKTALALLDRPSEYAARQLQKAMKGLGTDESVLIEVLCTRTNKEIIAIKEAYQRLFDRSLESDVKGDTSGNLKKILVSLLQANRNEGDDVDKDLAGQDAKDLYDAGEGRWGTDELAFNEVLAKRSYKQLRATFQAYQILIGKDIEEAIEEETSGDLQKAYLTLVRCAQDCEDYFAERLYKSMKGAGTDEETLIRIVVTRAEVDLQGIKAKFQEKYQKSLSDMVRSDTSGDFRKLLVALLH
inactive: [1] -0.084 | [2] 0.004 | [3] 0.024 | [4] 0.02

ARHGAP6 (UniProt O43182)
UniProt O43182, sequence (O43182 whole entry, looked up): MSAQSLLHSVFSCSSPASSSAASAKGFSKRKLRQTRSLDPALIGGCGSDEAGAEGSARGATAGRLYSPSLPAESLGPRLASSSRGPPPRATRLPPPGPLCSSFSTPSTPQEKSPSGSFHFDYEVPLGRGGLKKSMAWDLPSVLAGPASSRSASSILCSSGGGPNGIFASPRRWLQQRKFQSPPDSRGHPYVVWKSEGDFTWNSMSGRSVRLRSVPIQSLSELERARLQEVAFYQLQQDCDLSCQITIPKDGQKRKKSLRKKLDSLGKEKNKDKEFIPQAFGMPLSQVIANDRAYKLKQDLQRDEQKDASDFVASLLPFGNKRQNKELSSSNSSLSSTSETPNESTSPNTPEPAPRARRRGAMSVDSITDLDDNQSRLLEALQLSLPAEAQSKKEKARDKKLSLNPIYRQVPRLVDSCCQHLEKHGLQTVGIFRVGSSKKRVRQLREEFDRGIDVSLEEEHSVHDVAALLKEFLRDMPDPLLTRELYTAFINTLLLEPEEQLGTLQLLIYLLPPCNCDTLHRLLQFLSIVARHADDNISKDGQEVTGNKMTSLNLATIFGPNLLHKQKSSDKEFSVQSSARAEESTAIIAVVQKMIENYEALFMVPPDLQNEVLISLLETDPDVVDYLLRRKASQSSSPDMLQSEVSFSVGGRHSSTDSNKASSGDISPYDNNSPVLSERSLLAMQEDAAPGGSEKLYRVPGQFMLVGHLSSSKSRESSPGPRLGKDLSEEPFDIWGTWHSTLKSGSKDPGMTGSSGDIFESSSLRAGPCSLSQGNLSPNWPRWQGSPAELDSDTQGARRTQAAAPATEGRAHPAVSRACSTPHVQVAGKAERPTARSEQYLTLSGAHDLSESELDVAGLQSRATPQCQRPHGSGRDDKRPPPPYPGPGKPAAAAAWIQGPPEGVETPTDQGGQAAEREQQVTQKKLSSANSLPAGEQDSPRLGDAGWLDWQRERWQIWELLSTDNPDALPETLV
inactive: [1] 0.058 | [3] 0.089 | [4] 0.025 | [5] 0.004
active: [2] -0.346

ACAA1 (UniProt P09110)
UniProt P09110, sequence (P09110 whole entry, looked up): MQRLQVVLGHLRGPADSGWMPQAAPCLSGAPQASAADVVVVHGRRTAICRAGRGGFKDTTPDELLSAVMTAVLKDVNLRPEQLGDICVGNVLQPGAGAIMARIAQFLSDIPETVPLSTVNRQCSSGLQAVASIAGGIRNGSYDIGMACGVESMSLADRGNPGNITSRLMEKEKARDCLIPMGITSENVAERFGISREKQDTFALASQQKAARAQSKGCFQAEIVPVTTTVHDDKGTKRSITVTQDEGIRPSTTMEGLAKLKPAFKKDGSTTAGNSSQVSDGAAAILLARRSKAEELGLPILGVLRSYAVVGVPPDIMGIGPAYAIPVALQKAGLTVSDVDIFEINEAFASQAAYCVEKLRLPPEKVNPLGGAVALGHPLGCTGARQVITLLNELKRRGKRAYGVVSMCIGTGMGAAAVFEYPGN
active: [2] -0.332
inactive: [1] -0.005 | [3] -0.039 | [4] 0.033 | [5] 0.038

ACAT1 (UniProt P24752)
UniProt P24752, sequence (P24752 whole entry, looked up): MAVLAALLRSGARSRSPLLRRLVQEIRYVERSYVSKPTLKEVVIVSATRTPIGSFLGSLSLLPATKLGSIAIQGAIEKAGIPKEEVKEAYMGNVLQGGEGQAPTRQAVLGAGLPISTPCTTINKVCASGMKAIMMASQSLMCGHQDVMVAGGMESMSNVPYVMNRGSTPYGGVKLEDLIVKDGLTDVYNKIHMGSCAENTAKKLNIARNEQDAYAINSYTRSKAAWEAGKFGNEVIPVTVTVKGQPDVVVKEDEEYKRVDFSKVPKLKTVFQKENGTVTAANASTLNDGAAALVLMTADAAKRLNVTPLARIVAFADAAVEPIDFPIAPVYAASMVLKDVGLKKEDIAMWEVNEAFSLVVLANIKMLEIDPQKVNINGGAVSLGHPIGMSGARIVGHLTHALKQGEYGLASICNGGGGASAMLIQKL
inactive: [1] 0.011 | [3] -0.037 | [4] -0.014 | [5] 0.018
active: [2] -1.05

ANKRD10 (UniProt Q9NXR5)
UniProt Q9NXR5, sequence (Q9NXR5 whole entry, looked up): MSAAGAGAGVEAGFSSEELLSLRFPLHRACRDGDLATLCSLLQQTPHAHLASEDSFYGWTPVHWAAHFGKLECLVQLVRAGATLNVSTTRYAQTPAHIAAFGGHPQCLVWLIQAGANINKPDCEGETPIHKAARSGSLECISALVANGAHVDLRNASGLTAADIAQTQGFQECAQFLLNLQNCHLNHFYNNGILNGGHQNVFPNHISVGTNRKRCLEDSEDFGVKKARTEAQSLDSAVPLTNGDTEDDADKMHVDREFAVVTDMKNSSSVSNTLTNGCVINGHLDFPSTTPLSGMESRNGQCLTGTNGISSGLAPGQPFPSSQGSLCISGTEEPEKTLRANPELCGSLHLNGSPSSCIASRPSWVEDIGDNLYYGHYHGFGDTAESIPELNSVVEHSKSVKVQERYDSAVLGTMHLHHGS
active: [2] -0.589
inactive: [1] 0 | [3] 0.037 | [4] -0.066

ASB6 (UniProt Q9NWX5)
UniProt Q9NWX5, sequence (Q9NWX5 whole entry, looked up): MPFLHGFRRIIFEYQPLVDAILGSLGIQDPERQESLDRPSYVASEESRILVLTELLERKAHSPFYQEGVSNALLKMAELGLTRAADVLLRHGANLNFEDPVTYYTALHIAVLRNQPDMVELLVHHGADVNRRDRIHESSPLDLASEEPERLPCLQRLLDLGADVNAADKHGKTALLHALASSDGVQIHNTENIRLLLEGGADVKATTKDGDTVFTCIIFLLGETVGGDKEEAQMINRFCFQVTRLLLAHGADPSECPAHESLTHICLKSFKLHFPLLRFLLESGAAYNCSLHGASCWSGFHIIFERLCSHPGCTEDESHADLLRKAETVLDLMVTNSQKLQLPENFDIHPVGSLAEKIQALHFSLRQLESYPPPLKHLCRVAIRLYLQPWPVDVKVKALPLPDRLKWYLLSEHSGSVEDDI
inactive: [1] 0.116 | [2] -0.005 | [3] -0.057 | [4] -0.019 | [5] 0.074

ABCC5 (UniProt O15440)
UniProt O15440, sequence (O15440 whole entry, looked up): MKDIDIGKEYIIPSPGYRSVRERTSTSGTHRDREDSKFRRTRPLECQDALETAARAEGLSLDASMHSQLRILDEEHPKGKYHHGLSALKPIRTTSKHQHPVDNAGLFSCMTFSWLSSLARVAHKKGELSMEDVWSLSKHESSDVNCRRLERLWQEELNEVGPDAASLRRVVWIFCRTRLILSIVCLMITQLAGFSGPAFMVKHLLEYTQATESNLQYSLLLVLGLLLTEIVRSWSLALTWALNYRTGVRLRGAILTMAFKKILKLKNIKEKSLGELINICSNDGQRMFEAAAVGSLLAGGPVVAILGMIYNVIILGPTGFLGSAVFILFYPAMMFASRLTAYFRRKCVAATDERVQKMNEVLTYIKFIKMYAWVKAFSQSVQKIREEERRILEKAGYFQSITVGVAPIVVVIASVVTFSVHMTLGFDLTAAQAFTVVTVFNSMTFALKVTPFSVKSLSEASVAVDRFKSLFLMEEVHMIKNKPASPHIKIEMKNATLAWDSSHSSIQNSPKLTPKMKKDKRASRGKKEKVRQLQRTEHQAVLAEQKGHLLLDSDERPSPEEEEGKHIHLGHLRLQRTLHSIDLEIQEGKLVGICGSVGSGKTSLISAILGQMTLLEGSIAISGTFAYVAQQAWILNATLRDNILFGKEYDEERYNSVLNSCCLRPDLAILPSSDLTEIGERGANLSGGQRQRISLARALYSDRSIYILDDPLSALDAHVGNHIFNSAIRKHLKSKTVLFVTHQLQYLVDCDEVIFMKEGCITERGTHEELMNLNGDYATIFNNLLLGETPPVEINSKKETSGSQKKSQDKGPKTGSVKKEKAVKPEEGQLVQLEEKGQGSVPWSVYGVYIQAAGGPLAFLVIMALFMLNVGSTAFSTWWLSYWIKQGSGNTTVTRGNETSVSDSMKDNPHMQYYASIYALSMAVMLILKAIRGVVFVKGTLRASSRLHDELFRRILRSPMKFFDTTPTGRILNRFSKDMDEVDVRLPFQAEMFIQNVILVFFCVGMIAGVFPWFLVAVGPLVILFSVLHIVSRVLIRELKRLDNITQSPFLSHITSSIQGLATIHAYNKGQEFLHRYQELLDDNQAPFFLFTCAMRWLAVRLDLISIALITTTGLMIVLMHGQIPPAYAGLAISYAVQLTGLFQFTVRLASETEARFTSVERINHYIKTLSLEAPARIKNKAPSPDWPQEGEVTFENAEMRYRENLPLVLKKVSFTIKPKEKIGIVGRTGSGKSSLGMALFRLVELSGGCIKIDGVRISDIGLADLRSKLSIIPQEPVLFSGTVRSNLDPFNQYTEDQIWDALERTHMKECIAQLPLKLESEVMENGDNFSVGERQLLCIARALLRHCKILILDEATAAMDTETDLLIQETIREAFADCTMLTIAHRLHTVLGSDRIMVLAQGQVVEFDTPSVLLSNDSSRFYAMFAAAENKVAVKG
inactive: [1] 0.025 | [2] 0.042 | [3] -0.023 | [4] -0.028 | [5] -0.036
